Compound activity deposited in PubChem by Broad Institute.
IDE exosite inh: exo-site inhibitors of human insulin-degrading enzyme. P14735. purified IDE, FL-6b probe fluorescence polarization; hits give low values. z-score at 20 µM. actives 6.3% (n = 17,000). AID 1259349;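 active = z-score of -3 or lower, meaning strong loss of probe binding signal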;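 also: His-tagged human IDE residues 42-1019 made in E. coli with 30 nM FL-6b probe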
Target sequence (P14735 42-1019 limits assumed): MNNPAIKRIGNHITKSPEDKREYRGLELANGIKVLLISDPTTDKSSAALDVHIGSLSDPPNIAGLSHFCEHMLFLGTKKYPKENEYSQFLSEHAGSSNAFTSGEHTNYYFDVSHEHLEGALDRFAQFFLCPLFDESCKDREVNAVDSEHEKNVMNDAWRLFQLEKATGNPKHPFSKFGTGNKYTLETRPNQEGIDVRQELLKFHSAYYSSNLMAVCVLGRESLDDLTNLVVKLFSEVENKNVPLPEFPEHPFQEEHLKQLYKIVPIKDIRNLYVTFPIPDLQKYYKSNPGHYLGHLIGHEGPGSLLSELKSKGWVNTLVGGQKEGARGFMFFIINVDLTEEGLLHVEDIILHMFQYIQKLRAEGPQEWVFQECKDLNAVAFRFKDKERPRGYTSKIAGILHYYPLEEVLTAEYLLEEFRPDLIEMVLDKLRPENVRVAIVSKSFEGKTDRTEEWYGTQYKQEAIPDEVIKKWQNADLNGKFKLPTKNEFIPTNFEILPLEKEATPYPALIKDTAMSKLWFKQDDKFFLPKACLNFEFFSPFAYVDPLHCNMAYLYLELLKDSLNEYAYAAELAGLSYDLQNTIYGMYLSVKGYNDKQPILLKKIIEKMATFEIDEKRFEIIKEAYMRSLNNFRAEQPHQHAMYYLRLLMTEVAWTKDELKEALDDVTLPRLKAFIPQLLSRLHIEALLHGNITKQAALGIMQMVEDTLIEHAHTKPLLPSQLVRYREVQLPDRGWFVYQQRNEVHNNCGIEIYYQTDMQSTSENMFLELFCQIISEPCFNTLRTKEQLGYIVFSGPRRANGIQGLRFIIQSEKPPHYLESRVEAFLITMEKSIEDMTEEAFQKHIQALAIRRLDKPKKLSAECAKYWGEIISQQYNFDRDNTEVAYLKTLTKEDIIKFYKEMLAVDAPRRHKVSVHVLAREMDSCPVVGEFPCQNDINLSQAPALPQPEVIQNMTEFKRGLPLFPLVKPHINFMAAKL
Hits are given with their value; 0 = inactive. This is one part of a sample in which hits are shown more often than they occur.

SMILES	IDE exosite inh
O=C(C1CC1)N1CC(=O)N2[C@H](C1)[C@H](c1ccc(C#CC3CCCC3)cc1)[C@@H]2CO	0
COc1ccc(C#Cc2ccc([C@H]3[C@H]4CN(C(=O)c5ccc(F)cc5)CC(=O)N4[C@H]3CO)cc2)cc1	0
c1cncc(-c2ccc(C3[C@@H]4CN(Cc5ccc6c(c5)OCO6)C[C@H]3N4)cc2)c1 (stereo not given in full)	0
O=C(c1cnccn1)N1CC(=O)N2[C@H](C1)[C@H](c1ccc(-c3ccccc3)cc1)[C@@H]2CO	0
COc1ccc2c3c([nH]c2c1)[C@@H](CO)N(Cc1ccncc1)CC31CCN(CC2CCOCC2)CC1	0
Cc1ccccc1-c1ccc(C2[C@H]3CNC[C@@H]2N3Cc2ccc3c(c2)OCO3)cc1 (stereo not given in full)	0
CCCC#Cc1ccc([C@H]2[C@@H](CO)N3CCCCN(C(=O)NC4CCCC4)C[C@@H]23)cc1	0
CC(=O)N1CC(=O)N2[C@H](CO)[C@H](c3ccc(C#Cc4cccnc4)cc3)[C@H]2C1	0
COc1ccccc1-c1ccc([C@H]2[C@H](CO)N3CCCCN(C(=O)CN4CCOCC4)C[C@@H]23)cc1	-3.2
O=C(CN1CCOCC1)N1CCCCN2[C@H](CO)[C@H](c3ccc(-c4ccccc4F)cc3)[C@@H]2C1	0
CCCC(=O)N1CC2(CN(C(=O)C3CC3)C2)c2c(n(C)c3cc(OC)ccc23)[C@H]1CO	0
COc1ccc(-c2ccc([C@H]3[C@@H](CO)N4C(=O)CN(C(=O)c5ccccn5)C[C@@H]34)cc2)cc1	0
O=S(=O)(c1cccs1)N1CCCCN2[C@H](CO)[C@H](c3ccc(Br)cc3)[C@H]2C1	0
Cc1noc(C)c1NC(=O)N(C)C[C@@H]1Oc2ccc(NC(=O)CCCN(C)C)cc2C(=O)N([C@H](C)CO)C[C@H]1C	0
COCC#Cc1ccc([C@@H]2[C@@H](CO)N3C(=O)CN(C(=O)Nc4cc(F)ccc4F)C[C@H]23)cc1	0
O=C(Cc1cccnc1)N1CC(=O)N2[C@H](C1)[C@H](c1ccc(-c3cccc(F)c3)cc1)[C@@H]2CO	0
Cc1ccccc1-c1ccc([C@H]2[C@H]3CN(C(=O)NC4CCCC4)CC(=O)N3[C@H]2CO)cc1	-12.4
COc1ccc(-c2ccc([C@@H]3[C@@H](C#N)N(C(=O)C4CCCC4)[C@H]3CO)cc2)cc1	0
O=C(CC1CC1)N1CC(=O)N2[C@@H](CO)[C@@H](c3ccc(C#Cc4ccc(F)cc4)cc3)[C@@H]2C1	0
COc1cccc(C#Cc2ccc([C@H]3[C@@H](CO)N4C(=O)CN(C(C)=O)C[C@H]34)cc2)c1	-7.9
O=C(NC1CCCCC1)N1CC(=O)N2[C@H](C1)[C@H](c1ccc(-c3ccncc3)cc1)[C@@H]2CO	0
COCC(=O)N1CC(=O)N2[C@@H](CO)[C@H](c3ccc(C#CCc4ccccc4)cc3)[C@@H]2C1	0
CC(C)NC(=O)N1CCCCN2[C@H](CO)[C@H](c3ccc(C#Cc4ccccc4F)cc3)[C@H]2C1	-4.49
COc1cccc(C#Cc2ccc([C@H]3[C@@H](CO)N4C(=O)CN(S(=O)(=O)c5ccccc5C)C[C@H]34)cc2)c1	0
CCS(=O)(=O)N1CC2(C1)[C@H](c1ccccc1)[C@@H](CO)N2C(=O)c1ccccc1	0
SMILES	IDE exosite inh
CCC(=O)N1CC(=O)N2[C@H](CO)[C@H](c3ccc(C#Cc4cccc(OC)c4)cc3)[C@@H]2C1	-8.73
N#C[C@H]1[C@@H](c2ccc(/C=C/c3ccccc3)cc2)[C@@H](CO)N1C(=O)Cc1ccccn1	-3.72
CCN(C[C@H]1N[C@@H](CO)[C@H]1c1ccccc1)C(=O)c1ccccc1	0
O=C(CN1CCOCC1)N1CCCCN2[C@H](CO)[C@H](c3ccc(-c4ccccc4F)cc3)[C@H]2C1	0
OC[C@H]1[C@H](c2ccc(-c3ccccc3F)cc2)[C@@H]2CN(Cc3cccnc3)CCCCN12	0
O=C(C[C@@H]1CC[C@@H]2[C@H](COC[C@@H](O)CN2Cc2nccs2)O1)N1CCC(Cc2ccccc2)CC1	0
COc1ccc(-c2ccc([C@H]3[C@@H](C#N)N(C(=O)C4CCCC4)[C@@H]3CO)cc2)cc1	0
CCCC(=O)N1CC2(C1)CN(Cc1cccnc1)[C@@H](CO)c1[nH]c3cc(OC)ccc3c12	0
C/C=C/c1ccc([C@H]2[C@@H](CO)N(C(=O)C3CCC3)[C@@H]2CNC(=O)NC(C)C)cc1	0
CCS(=O)(=O)N1CCCCN2[C@H](CO)[C@H](c3ccc(-c4ccc(C(=O)N(C)C)cc4)cc3)[C@@H]2C1	0
COc1ccccc1-c1ccccc1[C@@H]1[C@@H](CO)N(C(=O)CN(C)C)[C@H]1C#N	0
Cc1ccccc1-c1ccc([C@@H]2[C@H](CO)N3CCCCN(C(=O)c4cccnc4)C[C@@H]23)cc1	-8.42
CO[C@H]1CN(C)C(=O)c2cc(NC(=O)c3cnccn3)ccc2OC[C@H](C)NC[C@@H]1C	0
N#C[C@@H]1[C@H](c2ccccc2C2=CCCC2)[C@@H](CO)N1C(=O)C1CCOCC1	0
COc1cccc(C#Cc2ccc([C@H]3[C@@H](CO)N4C(=O)CN(C(C)=O)C[C@@H]34)cc2)c1	-5.1
CN(C)CC#Cc1ccc([C@H]2[C@H]3CN(C(=O)Cc4cccnc4)CC(=O)N3[C@H]2CO)cc1	0
c1ncc(-c2ccc(C3[C@@H]4CN(Cc5cocn5)C[C@H]3N4)cc2)cn1 (stereo not given in full)	0
COc1cccc(C#Cc2ccc([C@@H]3[C@@H](CO)N4C(=O)CN(C(C)=O)C[C@H]34)cc2)c1	0
CCc1cnc(N2[C@H](CO)[C@@H](c3ccccc3-c3ccccc3C)[C@@H]2C#N)s1	0
O=C(C1CC1)N1CC(=O)N2[C@H](C1)[C@H](c1ccc(C#Cc3cccc(F)c3)cc1)[C@@H]2CO	-6.09
O=C(C1CC1)N1CC(=O)N2[C@H](CO)[C@@H](c3ccc(Br)cc3)[C@H]2C1	0
CCCNC(=O)N1CCC2(CC1)CN(Cc1cccc(OC)c1)[C@@H](CO)c1[nH]c3cc(OC)ccc3c12	-3.1
COCC#Cc1ccc([C@@H]2[C@H](CO)N3C(=O)CN(C(=O)c4cccnc4)C[C@@H]23)cc1	0
O=C(C[C@@H]1CC[C@@H]2[C@H](COC[C@H](O)CN2S(=O)(=O)c2cccc(F)c2)O1)NCc1ccncn1	0
O=S(=O)(Cc1ccccc1)N1CCCCN2[C@H](CO)[C@H](c3ccc(-c4ccccc4)cc3)[C@@H]2C1	0
SMILES	IDE exosite inh
CN(C)CC(=O)N1CCCCN2[C@H](CO)[C@H](c3ccc(/C=C/c4ccccc4)cc3)[C@@H]2C1	-7.7
COc1cccc(NC(=O)C[C@H]2CC[C@H]3[C@@H](COc4ccc(NC(=O)C5CC5)cc4C(=O)N3C)O2)c1	0
C/C=C/c1cccc(-c2nc(C(=O)NCc3ccccn3)cc3c2[C@H](CCO)N([S@@](=O)C(C)(C)C)C3)c1	0
C/C=C/c1ccc([C@@H]2[C@@H](CO)N(C(=O)CC)[C@@H]2CNC(=O)CC)cc1	0
O=C(Nc1ccccc1)N1CC(=O)N2[C@H](C1)[C@@H](c1ccc(C#Cc3cccnc3)cc1)[C@@H]2CO	0
N#C[C@H]1[C@H](c2ccc(-c3ccccc3F)cc2)[C@H](CO)N1C(=O)C1CC1	0
CC1C=NC(S(=O)(=O)N2CC[C@@H]3[C@H](CO)N(C)c4ccc(C#Cc5cccnc5)cc4[C@@H]32)=N1 (stereo not given in full)	0
O=C(CN1CCOCC1)N1CCCCN2[C@H](CO)[C@H](c3ccc(C#Cc4ccccc4F)cc3)[C@@H]2C1	-5
